# According to PubChem BioAssay AID1775 (NMMLSC, 2009):
# About 820 (0.37%) of roughly 220,000 compounds were called active. Rule as the data show it: active = fluorescence above about 47; inactive = the rest. What follows is part of a selection rich in actives, with near analogues and random picks from the rest.
# Experiment: green autofluorescence of compounds with avidin beads – biophysical, 488/530 nm, flow cytometry, artefact control, profiling panel (AID 1775)
# Conditions: compound fluorescence 488/530 nm, at 10 µM, hits give high values
row,Structure (SMILES),fluorescence (KMESF)
1,COCCCn1c(-c2cccs2)nc2nc3ccccc3nc21,6 (inactive)
2,CNC(=S)NNC(=O)c1oc2nc(-c3ccccc3)cc(-c3ccco3)c2c1N,7 (inactive)
3,O=C(CCCCCN1C(=O)c2cccc3cccc(c23)C1=O)NCc1ccco1,4 (inactive)
4,O=C1CC(N2CCN(c3ccc(F)cc3)CC2)C(=O)N1c1ccccc1 (stereo not given),9 (inactive)
5,CC(=O)Nc1ccc(NC(=O)COc2ccccc2C(=O)Nc2cccc(Cl)c2Cl)cc1,14 (inactive)
6,Cn1c(=O)c2c(ncn2CCc2ccccc2)n(C)c1=O,11 (inactive)
7,OCCn1c(-c2ccccc2)csc1=Nc1ccccc1,3 (inactive)
8,COc1ccc(CCNC(=O)C2CC3Cn4c(nc5cc(C)c(C)cc54)C3N2C)cc1 (stereo not given),8 (inactive)
9,CC(C)(C)OC(=O)N/N=C/c1cn(-c2ccccc2)nc1-c1cccnc1,13 (inactive)
10,O=C(c1cccc(S(=O)(=O)Nc2ccccc2Cl)c1)N1CCN(C(=O)c2ccco2)CC1,12 (inactive)
11,CC(CNC(=O)c1ccc(Br)o1)NC(=O)c1ccc(Br)o1 (stereo not given),48 (active)
12,COc1ccc(Nc2ncc(F)c(N3CCOCC3)n2)cc1,5 (inactive)
13,CCN1CCN(Cc2c(O)ccc3c(=O)c(-c4ccc(OC)c(OC)c4)c(C(F)(F)F)oc23)CC1,16 (inactive)
14,Cc1nc2nc(SCC(=O)NCc3ccco3)nn2c(C)c1Cc1ccccc1,15 (inactive)
15,CC1=CC(=C(C#N)c2nc3ccccc3s2)C=C(C)N1c1ccc(F)cc1F,9 (inactive)
16,CC(C)CCNC(=O)CN(C(=O)Cn1nnc(-c2ccc(F)cc2)n1)C1CCCC1,14 (inactive)
17,C/C=C/C(=O)Nc1ccc(N2CCN(c3ccc(C(F)(F)F)cn3)CC2)nc1,8 (inactive)
18,COc1cccc(C(=O)N2CCCC(CCC(=O)NCc3ccc(F)c(F)c3)C2)c1 (stereo not given),8 (inactive)
19,COc1cc2c(cc1OC)C(c1ccc(C)o1)CC(=O)N2 (stereo not given),22 (inactive)
20,O=C(NC1CC1)c1ccc2c(c1)NC(=O)c1ccccc1S2,80 (active)
21,O=C(O)CCC(=O)N(Cc1cccs1)Cc1cccs1,74 (active)
22,CN(CC(=O)NC1CCCCC1)S(=O)(=O)c1cccc2cccnc12,118 (active)
23,CC(O)c1nc2ccccc2n1Cc1ccc([N+](=O)[O-])cc1 (stereo not given),7 (inactive)
24,CCn1ccnc1CN1CCCC(C(=O)c2ccc3c4c(cccc24)CC3)C1 (stereo not given),8 (inactive)

row,Structure (SMILES),fluorescence (KMESF)
1,Cc1c(CN2CCCC(C(=O)c3cccc(Cl)c3)C2)c(=O)n(-c2ccccc2)n1C (stereo not given),67 (active)
2,O=C(NC(=S)Nc1ccc(S(=O)(=O)N2CCOCC2)cc1)c1ccccc1[N+](=O)[O-],10 (inactive)
3,COc1ccc(Br)cc1C(=O)Nc1cccc(C)c1C,8 (inactive)
4,C=CCn1c(=S)sc2c(=O)[nH]c(C)nc21,3 (inactive)
5,CCOc1ccc(-c2nnc(-c3ccco3)o2)cc1,8 (inactive)
6,CCNC(=O)CCc1nc(-c2ccc(C)cc2)no1,4 (inactive)
7,CCN(CC(=O)Nc1cccc(S(N)(=O)=O)c1)Cc1nc2ccccc2c(=O)[nH]1,7 (inactive)
8,CC(CO)(CO)NC(=O)c1ccc(=O)[nH]n1,4 (inactive)
9,CC(C)CC(=O)N1CCC(O)(CS(=O)(=O)Cc2ccccc2)CC1,7 (inactive)
10,COc1ccc(S(=O)(=O)N2CCCCCC2)cc1C(=O)OCC(=O)Nc1cc(C)on1,11 (inactive)
11,Cc1ccc(OCC(=O)Nc2ccc(-c3nnc(-c4ccco4)o3)cc2)cc1,50 (active)
12,CCOC(=O)c1sc(NC(=O)CSc2n[nH]c(CC)n2)nc1C,15 (inactive)
13,COC(=O)c1c(NC(=O)CN(c2ccc(C)c(C)c2)S(C)(=O)=O)sc2c1CCCC2,7 (inactive)
14,CN=C(c1ccccc1)c1c(C)cccc1C,1 (inactive)
15,CCOC(=O)c1oc2c(CN3CCN(C)CC3)c(O)ccc2c(=O)c1-c1ccc(Br)cc1,189 (active)
16,O=C(CCc1[nH]c2ccccc2c1Sc1ccccc1)N(CCO)CCO,16 (inactive)
17,CC(=O)N/N=C(\C)c1ccc(Br)cc1Br,173 (active)
18,C=CC1C(OC2OC(CO)C(O)C(O)C2O)OC=C(C(=O)OC)C1CC1CC(=O)CC(CC(=O)CCc2ccc(O)cc2)O1 (stereo not given),8 (inactive)
19,COc1cccc(-c2ccc(SCC(=O)N3CCN(c4ccccc4)CC3)nn2)c1,8 (inactive)
20,Cn1c(SCc2c(F)cccc2Cl)nnc1-c1cnccn1,1 (inactive)
21,O=C(COC(=O)CCC(=O)c1cccs1)NCc1ccco1,9 (inactive)
22,O=C(CCC1CCCN(Cc2ccc(O)c(Cl)c2)C1)NCc1ccccc1F (stereo not given),12 (inactive)
23,Cc1cc(C)nc(NC(=O)/C=C/c2ccc(Cl)cc2)n1,6 (inactive)
24,c1ccc2c(CSCc3nc4ccccc4[nH]3)cccc2c1,9 (inactive)

row,Structure (SMILES),fluorescence (KMESF)
1,Cc1nnc(OCC(=O)NCCC2=CCCCC2)c2ccccc12,20 (inactive)
2,COc1ccc(CCNC(=O)CCCCn2c(=O)[nH]c3ccccc3c2=O)cc1OC,39 (inactive)
3,COc1cccc(C(=O)Nc2ccc(N3CCCC3)cc2)c1,9 (inactive)
4,CCCC1C(c2ccccc2)C(C#N)(C#N)C2(C#N)CC1(N)NC2=O (stereo not given),90 (active)
5,Cn1c(SCC(=O)N2CCCc3ccccc32)nc2ccccc2c1=O,4 (inactive)
6,Cc1ccc(-c2noc(CCC(N)=O)n2)cc1,19 (inactive)
7,O=C(CN1CCN(c2ccc(Cl)cc2)CC1)N1CCCC1,13 (inactive)
8,CNC(=S)N1CCC(NC(=O)C(Cc2ccc(F)cc2)NC(C)=O)CC1 (stereo not given),10 (inactive)
9,Cc1ccc(S(=O)(=O)CC(=O)Nc2c(C)n(C)n(-c3ccccc3)c2=O)cc1,12 (inactive)
10,O=C(CCCCCn1c(=O)[nH]c2ccccc2c1=O)NCCc1c[nH]c2ccccc12,14 (inactive)
11,O=C(Nc1cccc(-c2nc3ccccc3[nH]2)c1)c1ccc(C(=O)Nc2cccc(-c3nc4ccccc4[nH]3)c2)cc1,151 (active)
12,CCNC(=O)CCc1nc(-c2ccc(C(C)(C)C)cc2)no1,49 (active)
13,CCOC(=O)c1sc(NC(=O)c2ccncc2)nc1C,4 (inactive)
14,Cc1ccc2c(C)c(C(=O)N3CCC(N4CCC(C(=O)NC5CC5)CC4)CC3)oc2c1,8 (inactive)
15,CC(=O)N(OCc1ccc(OC(C)C)c(Cl)c1)C(C)=O,8 (inactive)
16,COc1cc(OC)cc(-c2nc3nc(C)c(CCC(=O)NCc4ccco4)c(C)n3n2)c1,59 (active)
17,O=C1NC2(CCCCCC2)C(=O)N1CCS(=O)(=O)Oc1ccccc1,12 (inactive)
18,Cc1ccc(C(=O)Nc2nnc(-c3ccncc3)s2)o1,9 (inactive)
19,CN(c1ccccc1)c1ccc(/C=c2\s/c(=C(/C#N)C(=O)C(C)(C)C)n(Cc3ccco3)c2=O)cc1,453 (active)
20,CCCCN(Cc1ccccc1)C(=O)C1CCN(Cc2sccc2C)CC1,5 (inactive)
21,O=C(COc1ccc(Cl)cc1)NCCC1=CCCCC1,51 (active)
22,Cc1ccc(NC(=O)Nc2nnc(-c3ccncc3)s2)cc1,6 (inactive)
